# Experimental data reported in PubChem BioAssay AID743258 (The Scripps Research Institute Molecular Screening Center, 2014).
# About 100 (3%) of roughly 3,300 compounds were called active. The list is a sample of the results. A number with no mark means an inactive call. Rule as the data show it: active = inhibition above about 9.5%; inactive = the rest.
# Target: 1-phosphatidylinositol 4,5-bisphosphate phosphodiesterase gamma-1 (Homo sapiens) (UniProt P19174)
# Assay: PLC-gamma1 enzyme inhibitors, counter-screen for PLC-beta3 inhibitor project, biochemical, fluorescence (AID 743258)
# Conditions: purified PLC-gamma1, fluorogenic substrate, at 12.3 µM, hits give high values
# 1-phosphatidylinositol 4,5-bisphosphate phosphodiesterase gamma-1 (Homo sapiens), sequence (P19174 whole entry, looked up): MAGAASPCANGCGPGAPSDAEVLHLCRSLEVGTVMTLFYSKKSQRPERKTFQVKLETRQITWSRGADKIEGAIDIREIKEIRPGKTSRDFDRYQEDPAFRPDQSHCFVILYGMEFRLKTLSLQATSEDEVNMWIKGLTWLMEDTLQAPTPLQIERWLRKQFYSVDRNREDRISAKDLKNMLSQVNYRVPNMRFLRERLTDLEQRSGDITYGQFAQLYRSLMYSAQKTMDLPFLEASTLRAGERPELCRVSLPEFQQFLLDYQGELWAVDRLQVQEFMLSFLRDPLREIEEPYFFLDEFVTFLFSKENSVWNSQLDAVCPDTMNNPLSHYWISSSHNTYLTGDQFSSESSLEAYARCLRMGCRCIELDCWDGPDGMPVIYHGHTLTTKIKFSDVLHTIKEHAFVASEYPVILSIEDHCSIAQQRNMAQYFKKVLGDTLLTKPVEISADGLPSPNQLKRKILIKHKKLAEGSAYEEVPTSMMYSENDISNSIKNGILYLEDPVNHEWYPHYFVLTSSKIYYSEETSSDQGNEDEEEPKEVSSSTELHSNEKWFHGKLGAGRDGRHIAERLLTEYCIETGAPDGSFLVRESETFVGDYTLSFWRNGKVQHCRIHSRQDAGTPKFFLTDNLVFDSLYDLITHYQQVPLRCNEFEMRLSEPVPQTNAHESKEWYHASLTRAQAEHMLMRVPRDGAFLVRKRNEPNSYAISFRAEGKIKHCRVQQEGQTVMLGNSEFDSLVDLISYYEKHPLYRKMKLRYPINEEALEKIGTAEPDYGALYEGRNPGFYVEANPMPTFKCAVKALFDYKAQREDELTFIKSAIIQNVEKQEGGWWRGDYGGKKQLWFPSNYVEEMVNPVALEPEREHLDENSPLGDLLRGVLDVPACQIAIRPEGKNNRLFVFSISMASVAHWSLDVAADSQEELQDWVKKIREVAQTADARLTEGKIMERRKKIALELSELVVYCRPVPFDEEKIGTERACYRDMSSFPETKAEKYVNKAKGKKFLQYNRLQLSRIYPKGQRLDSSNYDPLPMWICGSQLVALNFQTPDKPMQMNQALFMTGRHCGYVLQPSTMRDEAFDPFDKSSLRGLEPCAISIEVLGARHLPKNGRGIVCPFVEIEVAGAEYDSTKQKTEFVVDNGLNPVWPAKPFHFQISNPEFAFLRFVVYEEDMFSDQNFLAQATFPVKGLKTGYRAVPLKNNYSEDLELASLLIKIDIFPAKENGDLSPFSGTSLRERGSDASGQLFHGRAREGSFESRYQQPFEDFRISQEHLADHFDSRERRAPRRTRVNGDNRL
row,SMILES,inhibition
1,Nc1nc(NCC(=O)O)nc(N2CCCCCC2)c1[N+](=O)[O-],0.65%
2,CNC(=O)n1ccc(C(=O)N2CCCCC2)n1,-7.1%
3,COc1ccccc1C(=O)N1C(CC(=O)Nc2ccccc2C)C(=O)NC2CCCCC21 (stereo not given),-4.18%
4,O=C(NC12CC3CC(CC(C3)C1)C2)N1CCCC(CO)C1 (stereo not given),-3.42%
5,CN(C(=O)c1ccc(NC(=O)Cc2cccc(NC(=O)C3CCN(C(=O)c4ccccc4)CC3)c2)cc1)C1CC1,-5.36%
6,O=C1/C(=C\c2ccsc2)NC(=S)N1c1ccccc1,-7.04%
7,O=C(/C=C/c1c(F)cccc1Cl)Nc1nn[nH]n1,-8.5%
8,O=C(CSc1ccccc1)Nc1cccc(S(=O)(=O)N2CCOCC2)c1,3.57%
9,O=c1c2ccccc2c(-c2ccccc2)nn1Cc1ccccc1,-4.2%
10,C=CCSC(CC)(CC)C(N)=O,2%
11,CC(=O)c1c(C)[nH]c(C(=O)OCC(=O)Nc2cc(S(=O)(=O)N3CCCCC3)ccc2C)c1C,-5.44%
12,C[C@H](C(=O)N(C)c1ccccc1)[C@@H](O)c1ccc2ccccc2c1,-5.46%
13,Cc1ccc(C23CC4CC(CC(C(=O)NCC(=O)O)(C4)C2)C3)cc1,9.94% (active)
14,CN(CC(=O)NC1CCCCC1)S(=O)(=O)c1ccc(Br)s1,-5.25%
15,O=C1N[C@@H](c2ccccc2)COC(=O)[C@H](Cc2ccc(F)cc2)C/C=C\C[C@@H]1CC(=O)N(CCO)Cc1ccccc1,-2.05%
16,Cc1cc(NC(=O)CN2C(=O)NC(CC(C)C)C2=O)no1 (stereo not given),-4.65%
17,CN(C)/C=C(/C(=O)c1ccc(Cl)cc1)S(=O)(=O)c1ccccc1,-4.31%
18,O=C(CSc1nnc(-c2ccncc2)n1C1CCCCC1)Nc1ccccc1,-6.62%
19,CCCCNc1ccc(C(=O)Nc2cccc(C)n2)cc1[N+](=O)[O-],-2.76%
20,COc1ccc(/C(C)=N/N2CCOCC2)c(O)c1,-16.2%
21,O=C(COc1ccc(Cl)cc1)N1CCN(c2cccc(C(F)(F)F)c2)CC1,-4.75%
22,Cc1ccc(-n2ncc3c2CC(C)(C)CC3NC(=O)CCc2cnn(C)c2)cc1 (stereo not given),-2.59%
23,CC1(C)CC(=O)C=C(NCCN2CCNCC2)C1,-10.6%

row,SMILES,inhibition
1,CCOc1cccc(-c2nnc3sc(COc4ccc(OC)cc4)nn23)c1,-4.31%
2,C=CCOc1ccc(Cl)cc1CNCCCN1CCOCC1,2.7%
3,CCC1CCCCN1C(=O)CSc1nc(C)cc(C)n1 (stereo not given),-6.45%
4,COc1ccccc1C(=O)Nc1cccc(C(=O)N2CCOCC2)c1,-6.49%
5,CCOc1ccc(CCNC(=O)COC(=O)CCS(=O)(=O)c2ccc(C)cc2)cc1OCC,1.09%
6,N#C[C@]1(S(=O)(=O)c2ccccc2)C[C@@H]2ON=C(c3cccc(Br)c3)[C@@H]2C1,-2.59%
7,COc1ccc(/C=C2\N=C3CCCN3C2=O)cc1,-0.94%
8,O=C(C[C@H]1C(=O)N(c2ccc(F)c(F)c2)C[C@@H]1Cc1ccccc1)Nc1ccccc1,2.94%
9,N#Cc1c(NC(=O)C2CCCO2)sc2c1CCCCC2 (stereo not given),-9.66%
10,C=CCOc1ccccc1/C=N/NC(=O)Cc1ccccc1,-8.16%
11,CC(C)C(NC(=O)C1CCC(C(C)(C)C)CC1)C(=O)NCCCN1CCCCC1 (stereo not given),8.08%
12,Cc1cc(NC(=O)COn2nnc3ccccc32)no1,-0.28%
13,Nc1nnc(SCC(=O)OCc2ccc(Cl)c(Cl)c2)s1,-3.53%
14,COc1ccc(NC(=O)c2ccc(OC)cc2)cc1,-6.63%
15,CCOC(=O)C1CCN(C(=O)c2ccccc2N(C)S(=O)(=O)c2ccccc2)CC1,-3.46%
16,Cc1cc2nc(SCCN3CCOCC3)[nH]c2cc1C,-0.23%
17,COc1ccccc1CCNC(=O)CN1C(=O)NC2(CCCC2)C1=O,5.92%
18,Cc1cccc(NC(=O)c2ccc3c(=O)n(CC4CCCO4)c(=S)[nH]c3c2)c1 (stereo not given),-0.76%
19,COCc1cc(C(C)=O)ccc1OC,-2.07%
20,CCc1c(Nc2ccccc2C)nc(N)[nH]c1=O,0.72%
21,COC(=O)CN1C(=O)C(O)=C(C(C)=O)C1c1ccc([N+](=O)[O-])cc1 (stereo not given),-0.28%
22,Cc1ccc(-c2cn(S(=O)(=O)c3cccc([N+](=O)[O-])c3)nc2N)cc1,-5.96%
23,O=C(C1CCCO1)N1CCN(C(=S)Nc2cccc(Cl)c2)CC1 (stereo not given),-5.73%

row,SMILES,inhibition
1,Cc1ccc(NC(=S)N(Cc2ccco2)C(C)c2cccs2)cc1 (stereo not given),-3.86%
2,O=S1(=O)c2ccc(Br)cc2OC[C@H](Cc2ccccc2)N1Cc1cn(Cc2ccccc2)nn1,1.8%
3,C/C(CC(C)C)=N\Oc1nc(C)cc(C)n1,-8.49%
4,COc1ccc(C(CNC(=O)c2cc(S(=O)(=O)Nc3cccc(C)c3)ccc2C)N2CCCC2)cc1 (stereo not given),-5.37%
5,O=[N+]([O-])c1cc(C(F)(F)F)ccc1NN=C1CCCC1,8.96%
6,CCOc1ccccc1C1CC(c2cccc(NS(C)(=O)=O)c2)=NN1C(=O)c1ccccc1 (stereo not given),-6.72%
7,Cc1ccc(C(=O)Nc2ccc(C)c(S(=O)(=O)N(C)C)c2)s1,-0.35%
8,CCOc1ccccc1NC(=O)c1cccnc1,-8.44%
9,Cc1ccc(Cn2ccc(NC(=O)C3C4CCC(C4)C3C(=O)O)n2)cc1 (stereo not given),6.33%
10,CC1(C)CC(=O)C=C(NC2CC(C)(C)NC(C)(C)C2)C1,-0.48%
11,CCCCc1nc2ccccc2c(NC(=O)CN2CCN(C)CC2)c1CCC,-4.07%
12,NC1=NN(c2cccc(C(=O)O)c2)C(=O)C1,-3.09%
13,COC(=O)NC1(C(F)(F)F)NC(=O)N(C2CCCCC2)C1=O (stereo not given),-2.81%
14,CC(=O)C12CC(C)=C(C)CC1CC1C3CCC4=CC(=O)CCC4(C)C3CCC12C (stereo not given),-1.14%
15,CCc1c(C)n([O-])c2c([n+]1=O)CCCCC2,-5.96%
16,OC(CNCC1CCCO1)Cn1c2ccc(Br)cc2c2cc(Br)ccc21 (stereo not given),-8.03%
17,Cc1nc2ccccc2nc1CC(O)(c1ccccc1)c1ccccc1,1.82%
18,O=S(=O)(Nc1ccc(Oc2ncccn2)c(Cl)c1)c1ccc(F)cc1,-6.2%
19,Cc1nc(-c2ccc(F)cc2)c(CC(=O)N2CCN(S(=O)(=O)c3ccc(F)cc3)CC2)s1,-5.79%
20,CC(=O)C1=C(O)C(=O)N(c2cccnc2)C1c1ccc([N+](=O)[O-])cc1 (stereo not given),-4.99%
21,CCN(CC)Cc1csc2ccc(Br)cc12,-2.99%
22,Clc1ccc(C2[C@H]3CN(CC4CCCCC4)[C@H](c4ccccc4)C34CC2(c2cccnc2)C4)cn1 (stereo not given in full),-4.79%
23,CC1Oc2ccccc2N(Cc2cccnc2)C1=O (stereo not given),-5.05%

row,SMILES,inhibition
1,CCOC(=O)[C@]12CCCC=C1N(CCCOC)C(=O)[C@@H]2CC(=O)N1CCOCC1,-3.38%
2,O=C(NCCCN1CCCCC1)C1CC(=O)N(CCc2ccccc2)C1 (stereo not given),0.03%
3,Cc1cc(NC(=O)c2ccc(F)cc2)ccc1NC(=O)c1ccco1,-0.11%
4,COCCCN(C(=S)Nc1c(C)cc(C)cc1C)C(C)c1ccncc1 (stereo not given),-0.82%
5,CN(CC(=O)Nc1ccccc1Cl)C(=O)COc1cccc2c1OC(C)(C)C2,3.1%
6,CNC(=O)c1ccc(NC(=O)c2cccc(C(F)(F)F)c2)cc1,-6.45%
7,CCC[C@H]1CCCC/C=C\CCCC(=O)OCCN1C(=O)OC(C)(C)C,1.42%
8,C=CC1=C(C(=O)O)N2C(=O)[C@@H](NC(=O)/C(=N\OCC(=O)O)c3csc(N)n3)[C@H]2SC1,88.6% (active)
9,Cc1cccc([C@@H]2[C@@H]3C(=O)N(Cc4ccccc4)C(=O)[C@@H]3[C@]3(Cc4ccc(Cl)cc4)C(=O)N(c4cccc(Cl)c4)C(=O)N23)c1,3.36%
10,CCn1c(/C=C/Nc2ccccc2)[n+](CC)c2ccc(C(=O)OCC(F)(F)F)cc21,-14.3%
11,CC1CCN(S(=O)(=O)c2ccc(S(=O)(=O)NCc3ccco3)cc2)CC1,0.59%
12,Cc1ccc(N2CC(C(=O)NCCS(=O)(=O)N3CCN(c4ccccc4)CC3)CC2=O)cc1 (stereo not given),-3.74%
13,O=C(Nc1ccc(Br)cc1)C1CCC(=O)N1Cc1ccccc1Cl (stereo not given),-0.49%
14,O=c1ccc2c(-c3ccccc3S(=O)(=O)O)c3ccc(O)c(O)c3oc-2c1O,26.6% (active)
15,O=c1c([N+](=O)[O-])cc(C(F)(F)F)cn1Cc1cccc(Cl)c1,8.36%
16,O=C(O)c1ccc(Cn2c(=S)[nH]c3cc(Cl)ccc3c2=O)cc1,-7.72%
17,Cc1ccc(S(=O)(=O)N2CCCCC2)cc1NC(=O)CCNC(=O)c1ccccc1,-4.84%
18,O=C1c2ccccc2S(=O)(=O)N1CC(O)Cn1c2ccccc2c2ccccc21 (stereo not given),2.37%
19,C=CCn1c(SCn2nnc3ccccc3c2=O)nnc1-c1ccc(Cl)cc1,-4%
20,O=C(CSc1ncn[nH]1)N/N=C/c1ccc(F)cc1,0.56%
21,O=S(=O)(c1ccc(F)cc1)N1CCN(C(=S)NC2CCCC2)CC1,-7.54%
